# In PubChem BioAssay (NCI):
# The panel holds about 83,000 compounds, 20% with a hit somewhere; the sample as a whole holds those more often.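 Plates (96-well) were seeded with cells, treated with compound at one concentration, and incubated for 48 hours before percent growth was determined.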 A number with no mark means an inactive call. The source made the active and inactive calls. How the source made its calls: active means growth percent below 10; inactive means the rest.
# Assays:
# Test in all cases: NCI-60 one-dose screen, 48 h (100 = growth as untreated, 0 = no growth, -100 = all killed)
# Conditions in all cases: 10 µM unless noted
# NCI-H23 lung = test system: NCI-H23 lung
# NCI-H226 lung = test system: NCI-H226 lung
# NCI-H322M lung = test system: NCI-H322M lung
# HOP-62 NSCLC = test system: HOP-62 NSCLC
# NCI-H460 lung = test system: NCI-H460 lung
# HOP-92 NSCLC = test system: HOP-92 NSCLC
# NCI-H522 lung = test system: NCI-H522 lung
# A549/ATCC NSCLC = test system: A549/ATCC NSCLC
# 786-0 renal = test system: 786-0 renal
# COLO 205 colon = test system: COLO 205 colon
# DU-145 prostate = test system: DU-145 prostate
# K-562 leukemia = test system: K-562 leukemia
# MALME-3M melanoma = test system: MALME-3M melanoma
# MDA-MB-231 breast = test system: MDA-MB-231 breast
# RXF 393 renal = test system: RXF 393 renal
# SF-268 CNS = test system: SF-268 CNS
# SF-295 CNS = test system: SF-295 CNS
# SF-539 CNS = test system: SF-539 CNS
# UACC-257 melanoma = test system: UACC-257 melanoma
# M14 melanoma = test system: M14 melanoma
SMILES,growth (NCI-H23 lung),growth (NCI-H226 lung),growth (NCI-H322M lung) [%],growth (HOP-62 NSCLC),growth (NCI-H460 lung),growth (HOP-92 NSCLC),growth (NCI-H522 lung),growth (A549/ATCC NSCLC),growth (786-0 renal),growth (COLO 205 colon),growth (DU-145 prostate) [%],growth (K-562 leukemia),growth (MALME-3M melanoma),growth (MDA-MB-231 breast),growth (RXF 393 renal),growth (SF-268 CNS),growth (SF-295 CNS),growth (SF-539 CNS),growth (UACC-257 melanoma),growth (M14 melanoma)
c1ccc(CSc2nnc(-c3ccc4nc(-c5ccccc5)[nH]c4c3)o2)cc1,68%,-40.1% (active),35.9,-3.53% (active),-41.3% (active),32.2%,33.7%,-12.4% (active),-17.3% (active),78.3%,21.4,33.5%,7.77% (active),-12.8% (active),-22.1% (active),8.24% (active),17.1%,-39.9% (active),57.6%,41.5%
COc1ccc(-c2cc(C(=O)OCc3ccc(Br)cc3)nn2-c2ccc(S(C)(=O)=O)cc2)cc1OC,93.6%,82%,90.9,75.9%,91.1%,69.5%,52.8%,78.6%,75%,110%,86.4,79.9%,106%,70.5%,62%,66.5%,81.4%,72.4%,106%,114%
N#C/C(=C1/C(=O)Nc2ccccc21)c1nnc(NC(=O)c2ccc(-n3c(=O)[nH]c4ccccc4c3=O)cc2)s1,30.4%,34.4%,53.6,53.7%,6.96% (active),56%,14.3%,49.8%,66.1%,-0.152% (active),37.4,15.9%,26.9%,4.04% (active),53.4%,65.4%,74.5%,36.4%,47.9%,58.2%
CC(C)C[C@H](NC(=O)CNC(=O)C[C@H]1O[C@@H]2OC3(C)CC[C@H]4[C@H](C)CC[C@@H]([C@H]1C)[C@@]24O3)B(O)O,-37.1% (active),-36.2% (active),54.4,-3.39% (active),9.47% (active),-18.8% (active),-74.3% (active),27.9%,16%,29.5%,42,8% (active),-71.9% (active),-80.9% (active),-78.5% (active),-22.4% (active),-61.3% (active),-93.6% (active),-52.1% (active),-45.8% (active)
COc1ccc(NC(=O)Cn2c(/C=C/c3cccc(Br)c3)nc3ccccc3c2=O)cc1,59.3%,6.61% (active),58.1,2.11% (active),32%,11%,42.6%,16.5%,-44.4% (active),70.4%,79.1,86.3%,48.7%,-38.4% (active),-16.3% (active),65.2%,48.9%,-23.4% (active),71.1%,50.2%
COc1cc(CNC(=O)C[C@H](C)CCC=C(C)C)ccc1OCc1cn(-c2ccccc2Cl)nn1,64.5%,59.7%,91.3,79.3%,78.4%,79.4%,51.4%,64.1%,87.7%,71.7%,90.1,44.6%,68.2%,72.6%,72.6%,82.4%,56.4%,75.2%,60.3%,55.9%
O=C(CSc1nc2ccccc2c(=O)[nH]1)Nc1ccccc1C(=O)O,104%,102%,101,97.8%,118%,118%,107%,112%,107%,124%,129,97.8%,79.4%,94.6%,99.4%,94.1%,101%,92.7%,103%,105%
